Screening data (PubChem BioAssay)
TWEAK Fn14 block – blocks TWEAK-Fn14 interaction in a reporter cell assay | TWEAK-stimulated Fn14 reporter cells, luciferase luminescence, 8 h | hit rate 2% among 360,000 | inhibition, % at 10 µM; in the data active = inhibition above about 50%
TROY NFkB inh – inhibitors of TROY-dependent NF-kB signaling. Q293 LMP1-TROYcd NF-kB luciferase reporter, 4 h. AID 1347056. hit rate 0.98% among 360,000. inhibition, % at 10 µM;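 active = compounds whose plate-normalised and pattern-corrected inhibition of the luciferase reporter signal at the single screening dose is 50% or more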
EBV LMP1 NFkB – reduces LMP1-driven NF-kappaB luciferase signal; inhibition, % at 12.5 µM; AID 504558; LMP1-induced NF-kappaB luciferase reporter cells, luminescence; hit rate 0.69% among 350,000; in the data active = inhibition above about 41%; inconclusive = no clear call, values can overlap the other calls
TRPM1 prom inh – inhibitors of MITF-driven TRPM1 promoter in melanoma cells. SK-MEL-5 TRPM1 promoter luciferase, 24 h. inhibition, % at 12.5 µM. hit rate 0.83% among 330,000;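 active = mean inhibition across replicates of 60% or more, whatever share of single replicates reaches that level; inconclusive = some that reach 60%, reason not given; inactive = mean inhibition across replicates below 60%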
Peg3 prom inh – inhibitors of Peg3 promoter; AID 588405; inhibition, % at 20 µM; HeLa PEG-Prom luciferase reporter, luminescence, overnight; hit rate 1.7% among 360,000;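 active = inhibition of at least 50% at 20 µM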
HIF-2a inh – HIF-2a inhibition. 786-0 RCC cells HIF-2a reporter, luciferase luminescence, overnight. inhibition, % at 18.8 µM. hit rate 0.72% among 360,000;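 active = inhibition of the luminescence signal of 40% or more relative to plate controls, in a single-dose primary screen at 18.75 µM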
Each line names hits and unclear results; the compound was inactive in the other large screens. Shown are actives, neighbours in structure and some others; about 4% of the full set was active somewhere.

C[C@]12CCC3C(CC[C@H]4CCCC[C@]34C)C1CC[C@@]2(O)CNCCO (stereo partly drawn)	Peg3 prom inh 91
Cc1ccc(NC(=O)c2cc(S(=O)(=O)N3CCOCC3)ccc2F)c(C)c1	TWEAK Fn14 block 79.7
Cc1cccnc1CNC(=O)C1CCC(=O)N(CCc2cccc(F)c2)C1 (stereo not drawn)	none
O=C(NCc1cccnc1)c1cc(C2CCCCN2C(=O)c2cccs2)on1 (stereo not drawn)	none (no result: EBV LMP1 NFkB, TRPM1 prom inh)
Cc1c(C(c2cc3c(cc2Br)OCO3)c2c(C)n(C)n(-c3ccccc3)c2=O)c(=O)n(-c2ccccc2)n1C	TWEAK Fn14 block 64.2
CCc1ccc(OCC(=O)NC(NC(=S)Nc2ccc(Cl)cc2)C(Cl)(Cl)Cl)cc1 (stereo not drawn)	TWEAK Fn14 block 72, Peg3 prom inh 52
COc1cc(NC(=S)N2CCN(CCO)CC2)cc(OC)c1	EBV LMP1 NFkB 69
CCCc1[nH]c2ccc(C(=O)OC)cc2c1CCC	none
O=c1[nH]nc2c3ccccc3occ1-2	none (no result: TWEAK Fn14 block, TROY NFkB inh, EBV LMP1 NFkB, TRPM1 prom inh, Peg3 prom inh)
COc1cc(OC)cc(-c2nc3ccccc3c(=O)o2)c1	none
Cc1cccc(NC(=S)N/N=C/c2ccc([N+](=O)[O-])s2)c1	none
Cc1cc(Cl)ccc1OCC(=O)N/N=C/c1ccncc1	none
O=C(Nc1ccc([N+](=O)[O-])cc1)c1cncc(Br)c1	EBV LMP1 NFkB 42.9
Cc1cn([C@@H](CCCCNC(=O)OC(C)(C)C)C(=O)NCCCCCCCCCCC(=O)N2CCN(C(=O)OC(C)(C)C)CC2)nn1	TWEAK Fn14 block 88, TROY NFkB inh 70, TRPM1 prom inh 65, Peg3 prom inh 84
CCOc1ccc(S(N)(=O)=O)cc1-c1nc2c(C(C)(C)C)nn(C)c2c(=O)[nH]1	none
CCC1(c2ccccc2)NC(=O)N(CC(=O)Nc2ccc3c(C)cc(=O)oc3c2)C1=O (stereo not drawn)	none
CCN(CC)CCN1C(=O)c2ccccc2NC1c1ccc(N(C)C)cc1 (stereo not drawn)	TWEAK Fn14 block 68
O=C(Nc1ccccc1C(=O)O)c1cc(S(=O)(=O)N2CCCCCC2)ccc1Cl	none
CCc1cc2c(-c3ccccc3)cc(=O)oc2cc1OCC(C)=O	none
N/C(=N\OC(=O)c1ccc(Cl)c(Cl)c1)c1ccccn1	TWEAK Fn14 block 80
O=C(NC(c1ccc(-c2ccccc2)cc1)c1cnccn1)C1CCN(CCCOc2ccccc2)CC1 (stereo not drawn)	Peg3 prom inh 103 (no result: EBV LMP1 NFkB, TRPM1 prom inh)
CCOC(=O)C1=CCC(c2ccccc2C)N(S(=O)(=O)c2ccc(C)cc2)C1 (stereo not drawn)	none (no result: EBV LMP1 NFkB, TRPM1 prom inh)
COc1cc(/C=C2\CCC/C(=C\c3ccc(O)c(OC)c3)C2=O)ccc1O	TWEAK Fn14 block 85, Peg3 prom inh 105, HIF-2a inh 81
Cc1cc(C(=O)Nc2nc3c(s2)CCCC3)no1	TWEAK Fn14 block 61
COc1cc(OC)c2nc(C)c3c(c2c1)N(c1ccc(O)cc1)CC3	Peg3 prom inh 65.1
CCOC(=O)C1CCCN(c2ncnc3c2cnn3-c2ccc(Cl)cc2)C1 (stereo not drawn)	TWEAK Fn14 block 63
COc1cc(NC2c3ccccc3C(=O)N2c2ccc(C)cn2)cc(OC)c1OC (stereo not drawn)	none (no result: TRPM1 prom inh)
CCN(CC)CCNC(=O)c1cc(-c2ccc(Br)s2)nc2ccccc12	Peg3 prom inh 101.3
O=C(N/N=C/c1ccc([N+](=O)[O-])o1)c1cc2c(ccc3ccccc32)o1	TRPM1 prom inh inconclusive, Peg3 prom inh 54.5
O=C(Nc1nc(-c2ccccn2)cs1)c1cc(Cl)ccc1[N+](=O)[O-]	EBV LMP1 NFkB inconclusive, TRPM1 prom inh 79
CCCc1nnc(NC(=O)CCC(=O)N2CCN(S(=O)(=O)c3ccc(F)cc3)CC2)s1	none
CN(C)S(=O)(=O)c1cccc(NC(=O)C2CCN(S(=O)(=O)c3cccs3)CC2)c1	none
N#CC1=C2N=C(N)c3ccccc3N2C2=C(C(=O)CCC2)C1c1ccc(F)cc1 (stereo not drawn)	none
CCC(=O)N1CCC1(C)C(=O)Nc1ccc(OC)c(OC)c1 (stereo not drawn)	none (no result: EBV LMP1 NFkB, TRPM1 prom inh)
C=C1C(=O)C23C(O)C1CCC2C12CCCC(C)(COC(C)=O)C1C(O)C3(O)OC2 (stereo not drawn)	TWEAK Fn14 block 101.1, TROY NFkB inh 76.8, EBV LMP1 NFkB inconclusive, TRPM1 prom inh 97.1, Peg3 prom inh 107.0, HIF-2a inh 93.1
CC1N(C(=O)N2CCOCC2)CCN1S(=O)(=O)c1ccc(Cl)cc1 (stereo not drawn)	none
COc1ccc(/C=C2\C(=O)N(c3c(Cl)cc(Cl)cc3Cl)N=C2NC(=O)c2cccc([N+](=O)[O-])c2)cc1	Peg3 prom inh 76.5, HIF-2a inh 44.9
Nc1ccn(CC(=O)N[C@H](CO)Cc2c[nH]c3ccccc23)c(=O)n1	none
CCCc1[nH]c2ccc(C#N)cc2c1CCC	TROY NFkB inh 53.5
Cc1occc1C(=O)N/N=C/c1c(O)ccc2ccccc12	none
O=C(Nc1ccccc1Cl)c1cc(S(=O)(=O)N2CCCC(C(=O)O)C2)ccc1F (stereo not drawn)	TWEAK Fn14 block 88.0
CN1CCN(C(=O)C2Cc3c(-c4ccc5c(c4)OCO5)ccnc3O2)CC1 (stereo not drawn)	none (no result: EBV LMP1 NFkB, TRPM1 prom inh)
O=C1CSC(=Nc2cccc([N+](=O)[O-])c2)N1	none
COc1ccccc1C(=O)NC(=S)Nc1ccc(Cc2ccncc2)cc1	TROY NFkB inh 62
Cc1ccc(Cc2c(C3CCCCC3)nc3c(C)cc(Br)cn23)cc1	TWEAK Fn14 block 57 (no result: EBV LMP1 NFkB, TRPM1 prom inh, Peg3 prom inh)
NC(=O)CC(NC(=O)c1ccccc1)c1ccc(N2CCC(Cc3ccccc3)CC2)c([N+](=O)[O-])c1 (stereo not drawn)	TROY NFkB inh 55.2
N/C(=N\OC(=O)c1cccc(Br)c1)c1ccccc1	none
Cc1cc(C)cc(COc2ccc3c(C)c(CC(=O)O)c(=O)oc3c2C)c1	none
CC1(C)c2[nH]c3ccccc3c2C[C@@H]2C(=O)N(Cc3ccc(F)cc3)C(=O)N21	Peg3 prom inh 62
CCCn1cc(SCC(=O)Nc2nnc(C)s2)c2ccccc21	none
COc1ccc(C2CC(c3ccc4ccccc4c3)=NN2C(=O)CNC2CCCCC2)cc1 (stereo not drawn)	Peg3 prom inh 90
Fc1cccc2sc(Nc3nnc(-c4ccccc4)o3)nc12	TWEAK Fn14 block 103.2
Cc1cc(NC(=O)COC(=O)C2COc3ccccc3O2)no1 (stereo not drawn)	Peg3 prom inh 64.0
COc1cc(/C=N/Nc2nc3ccccc3o2)cc(OC)c1O	none
CC(C)(C)c1ccc(C(=O)NC(=S)Nc2sc3c(c2C#N)CCC3)cc1	none
Cc1ccc2nc(-c3ccc(NC(=O)C(C)Sc4nncs4)cc3)sc2c1 (stereo not drawn)	TWEAK Fn14 block 89, TROY NFkB inh 73
COCc1cc(C)nc(SCC(=O)Nc2cccc(C)c2C)c1C#N	none
CCNC(=O)N(C)c1c(CC)nc2ccc(C(=O)N3CCN(S(=O)(=O)CC)CC3)cn12	none (no result: EBV LMP1 NFkB, TRPM1 prom inh)
CC(=O)N(/N=C1\Sc2ccccc2C1=O)c1ccccc1C	none
CC1=NOC(=O)/C1=C\c1ccc(-c2ccc(Cl)cc2Cl)o1	TRPM1 prom inh 73, Peg3 prom inh 108, HIF-2a inh 56
CCCCC(NC(=O)Cc1c(C)c2cc3c4c(oc3c(C)c2oc1=O)CCCC4)C(=O)O (stereo not drawn)	none
CCn1c2ccccc2c2cc(NC(=O)COC(=O)c3ccc(O)cc3)ccc21	none
CC(Sc1nc(-c2ccc(F)cc2)cs1)C(=O)N1c2ccccc2CC1C (stereo not drawn)	EBV LMP1 NFkB 59
COC(=O)c1cc(=O)n(CCc2ccccc2F)c(=Nc2ccc(F)c(Cl)c2)s1	Peg3 prom inh 91, HIF-2a inh 91 (no result: TRPM1 prom inh)
COc1cc(-c2cnc3c(NC=O)cc(-c4cccc(C(F)(F)F)c4)cn23)cc(OC)c1OC	TWEAK Fn14 block 75 (no result: EBV LMP1 NFkB, TRPM1 prom inh)
